The structures appear in SMILES notation. About 83,000 compounds went through this panel and 20% of them were active in at least one assay; those are over-represented in the sample as a whole.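 Each cell line was grown in a 96-well plate and treated with one concentration of compound for 48 hours. Values below 10 were considered active.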 Calls of active or inactive are those of the source.

For the test, the system named is UACC-62 melanoma. Kind of test: NCI-60 one-dose screen, 48 h (100 = growth as untreated, 0 = no growth, -100 = all killed). Particulars: 10 µM unless noted.
For `Cc1ccc(NC(=O)c2ccc(CN3CCN(C)CC3)cc2)cc1Oc1ccc(-c2[nH]nc3ncnc(N)c23)cc1`, the growth was 84.3% (inactive). Regarding `CCCn1cnc2c(c1=N)C(c1ccc(Cl)cc1)c1sc3c(C)cccc3c1O2` (configuration not stated), the growth was 5.02% (active).

For the compound `NC(N)=Nc1ccc(Oc2cccc(NC(N)=Nc3ccc(I)cc3F)c2)cn1`, the growth was 63% (inactive). Under `Cc1occc1-c1nc2s/c(=C/c3ccc(-c4cc(C(F)(F)F)ccc4Cl)o3)c(=O)n2n1` stands 93.8% (inactive); under `C[C@H]1c2[nH]c3ccccc3c2C[C@H]2C(=O)N(CCCCCCC(=O)NO)CC(=O)N21`, 69.6% (inactive). Under `COc1ccc(-c2cc(-c3ccc(Cl)cc3)c(C#N)c(=O)n2Cc2ccc(C(=O)O)cc2)cc1` stands 18.4% (inactive); under `O=C1[C@H]2Cc3c([nH]c4ccccc34)[C@@H](c3ccc(Cl)cc3)N2C(=O)CN1C1CCN(Cc2ccccc2)CC1`, 75.4% (inactive); under `COc1cc(-c2nn(C(C)(C)C)cc2-c2ccnc(NCCCNS(=O)(=O)c3ccc(C)cc3)n2)ccc1Cl`, 68.3% (inactive).

On to `CCCCNNC(=O)c1ccc(-c2cccc(F)c2F)cc1`, for which the growth is 8.48% (active). For the compound `CC1(C)CC[C@]2(C(=O)N3CCOCC3)CC[C@]3(C)C(=CC[C@@H]4[C@@]5(C)C/C(=C/c6ccccn6)C(=O)C(C)(C)[C@@H]5CC[C@]43C)[C@@H]2C1`, the growth is 64.8% (inactive). Under `O=S(=O)(NCCNc1nccc(-n2cnc3ccccc32)n1)c1ccc(Br)cc1` stands 82.8% (inactive). Under `CC1(C)CC[C@]23CC[C@]4(C)[C@H](CC[C@@H]5[C@@]6(C)CCCN(CO)C(C)(C)[C@@H]6CC[C@]54C)[C@H]2[C@H]1OC3` stands 101% (inactive).

Source of the values: PubChem BioAssay (NCI).
